Compound activity: PubChem BioAssay, several laboratories
FGF22 binding: FGF22 (human) thermal shift binding; Q9HCT0; recombinant FGF22 thermal shift, SYPRO orange fluorescence; percent of sucrose octasulfate shift, DMSO zero; activity (Tm shift, normalised), % at 9.99 µM; 340,000 tested, 1.5% active;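 active means mean Tm shift, scaled 0 neutral to 100 positive control, at about 1.3% or above, every replicate too, limit read from the data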
Target sequence (Q9HCT0 whole entry, looked up): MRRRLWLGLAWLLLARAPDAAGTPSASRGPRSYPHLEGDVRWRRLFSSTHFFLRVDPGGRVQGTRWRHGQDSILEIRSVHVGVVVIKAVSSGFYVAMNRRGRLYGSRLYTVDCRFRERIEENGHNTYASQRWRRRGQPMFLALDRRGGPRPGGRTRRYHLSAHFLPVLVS
ADAM17 inh: ADAM17 inhibition, QFRET primary screen; P78536; recombinant ADAM17, EDANS/DABCYL FRET peptide cleavage; inhibition, % at 6.95 µM; 370,000 tested, 0.83% active; AID 720648;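 active means inhibition above the mean of compounds lying between control limits plus 3 SD, set per campaign, cut at about 8.5% in these data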
ADAM10 inh: inhibitors of human ADAM10; O14672; recombinant ADAM10, EDANS/DABCYL FRET peptide cleavage, 3 h; inhibition, % at 7 µM; 370,000 tested, 0.62% active;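 active means inhibition above a per-campaign cutoff equal to the mean of compounds falling between control-based bounds plus 3 SD, cut at about 20% in these data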
rRNA inh HTS: inhibitors of bacterial rRNA selective over humanized ribosomes; E. coli WT GFP vs humanized-ribosome RFP mutants, fluorescence, 24 h; stronger effect = lower value; DMSO median 0, no signal -100; GFP signal change (wild-type ribosome), % (no concentration beside the values); 350,000 tested, 1.6% active; AID 720706;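 active means significant combined selectivity score with lowered wild-type GFP, culture density cut under 30%, mutant RFP and density less affected; inactive means any of these conditions unmet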
KLK7 zymogen act: proKLK7 (human) activation, primary screen; purified proKLK7, EDANS-DABCYL substrate fluorescence; 100% is mature enzyme control, 0% vehicle; AID 652039; 370,000 tested, 0.9% active; P49862; activation, % at 7 µM;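 active means activation above the mean of all tested compounds plus 3 SD, computed per campaign excluding outliers beyond control limits, cut at about 13% in these data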
Target sequence (P49862 whole entry, looked up): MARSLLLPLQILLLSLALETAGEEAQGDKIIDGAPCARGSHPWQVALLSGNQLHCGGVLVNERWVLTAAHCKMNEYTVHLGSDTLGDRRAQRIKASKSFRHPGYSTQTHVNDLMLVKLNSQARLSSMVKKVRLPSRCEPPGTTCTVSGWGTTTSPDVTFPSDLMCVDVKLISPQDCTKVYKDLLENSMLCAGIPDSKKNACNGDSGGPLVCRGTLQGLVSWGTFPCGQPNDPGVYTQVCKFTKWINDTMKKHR
Numbers stand for hits; - = inactive; . = no result shown. Rows were chosen to be rich in hits. Some 3.8% of all compounds tested hit in one or more screens of this group.

SMILES	FGF22 binding	ADAM17 inh	ADAM10 inh	rRNA inh HTS	KLK7 zymogen act
N#C[C@@H]1[C@@H](c2ccc(C#Cc3cccnc3)cc2)[C@@H](CO)N1C(=O)C1CCCC1	.	.	.	-	.
CC(=O)N1CC2(C1)[C@@H](c1ccccc1)[C@@H](CO)N2Cc1cccc(Cl)c1	-	.	.	-	.
C[C@H]1CN([C@@H](C)CO)S(=O)(=O)c2ccc(-c3ccncc3)cc2O[C@H]1CN(C)C(=O)C1CCC1	.	.	.	-	.
COc1cc(CN2CC3(CN(C(C)=O)C3)c3c([nH]c4cc(OC)ccc34)[C@@H]2CO)cc(OC)c1	.	.	.	-	.
COC(=O)[C@H](C)NC(=O)c1cc2c(cn1)[nH]c1ccccc12	-	-	-	-	-
COc1ccc2c3c([nH]c2c1)[C@H](CO)N(S(C)(=O)=O)CC31CCN(CC2CC2)CC1	-	.	.	-	.
C[C@@H]1CN([C@@H](C)CO)S(=O)(=O)c2ccc(-c3ccccc3)cc2O[C@@H]1CN(C)C	.	.	.	-	.
COc1ccc(/C=C(\C#N)c2nc3ccccc3[nH]2)cc1O	-	-	-	-	-
CC(=C/c1ccccc1)/C=N/N1CCN(Cc2ccc(C)cc2)CC1	-	-	-	-25	-
COc1cc2c(cc1OC)C(c1c(Cl)cccc1Cl)NC(=O)C2 (centres undefined)	-	-	-	-	-
COc1ccc(-n2nc(C(N)=O)c(O)cc2=O)cc1	-	-	-	-	-
Nc1ccccc1-c1nnc(SCC(=O)Nc2ccccc2OC(F)F)[nH]c1=O	43.3	-	-	-	-
COc1ccc(CCNC(=O)c2ccc(-c3ccc([N+](=O)[O-])cc3Cl)o2)cc1	-	-	-	-23	-
CN(C)c1ccc(C(O)P(=O)(OC2CCCCC2)OC2CCCCC2)cc1 (centres undefined)	-	-	-	-34	-
CN(C)S(=O)(=O)c1ccc(N=Cc2c(C(F)(F)F)[nH][nH]c2=O)cc1	43.6	-	-	-	-
CSCC[C@H](NC(=O)N1CCn2c1nc1ccccc12)C(=O)N1CCCCC1	-	-	-	-17	-
C[C@@H]1CCCCO[C@@H](CN(C)CC2CC2)[C@@H](C)CN([C@H](C)CO)C(=O)c2cc(NS(C)(=O)=O)ccc2O1	-	.	.	-	.
O=C(O)CCc1ccc(S(=O)(=O)Nc2ccc(OCc3ccccc3)cc2)cc1	-	-	-	-	-
C[C@@H]1CN([C@H](C)CO)C(=O)c2cc(NC(=O)CCC(F)(F)F)ccc2O[C@H]1CN(C)S(=O)(=O)c1cn(C)cn1	-	.	.	-	.
O=C(c1ccc2c(c1)[nH]c(=S)n1c3ccccc3nc21)N1CCN(c2ncccn2)CC1	.	-	-	.	-
CCC(=O)Nc1ccc2c(c1)OC[C@H](C)N(Cc1cccc(F)c1)C[C@H](C)[C@@H](OC)CN(C)C2=O	-	.	.	-	.
Cc1cc(CSc2ccccc2)ccc1NC(=O)c1ccc(Cl)c([N+](=O)[O-])c1	.	-	-	.	-
O=C(N/N=C/c1cccs1)c1cc(-c2ccc3ccccc3c2)n[nH]1	.	-	-	.	-
CNC[C@@H]1OCCCC[C@H](C)Oc2ccc(NC(=O)Nc3c(C)noc3C)cc2C(=O)N([C@H](C)CO)C[C@@H]1C	.	.	.	-	.
CCOc1ccc(Cl)cc1CSc1ncn[nH]1	-	-	-	-22	-
SMILES	FGF22 binding	ADAM17 inh	ADAM10 inh	rRNA inh HTS	KLK7 zymogen act
COc1ccc(CCNC(=S)NCCc2c[nH]c3ccccc23)cc1	1.4	-	-	-33	-
O=C(CSc1nnnn1C1CCCC1)Nc1ccc(F)cc1	.	-	-	.	-
Cc1ccc2c(Cl)c(C(=O)N/N=C/c3cccn3C)sc2c1	-	-	-	-22	-
CC1(C)CC(=O)C2=C(C1)NC1=C(C(=O)c3ccccc31)C2c1cccnc1 (centres undefined)	44	-	-	-	-
COc1ccccc1CC(=O)NNC(=O)c1cccs1	43.7	-	-	-	-
CCOC(=O)c1sc(-c2ccc(Br)cc2)cc1N	-	-	-	-34	-
COc1ccccc1CNC(=O)COC(=O)c1cccc(S(=O)(=O)N2CCCCC2)c1	-	-	-	-	-
O=C(CN1C(=O)/C(=C/c2ccc(F)cc2)SC1=S)N1CCN(CCc2ccccn2)CC1	-	-	-	-29.6	-
CCNc1nc(NCc2ccccc2)nc(SCC(N)=O)n1	-	-	-	-	-
O=C(C(=O)N1CCN(Cc2ccccc2)CC1)c1c[nH]c2ccccc12	-	-	-	-	-
COc1ccc(C(CNC(=O)c2ccc(Cl)c(S(=O)(=O)N3CCCC3)c2)N2CCCC2)cc1 (centres undefined)	-	-	-	-	-
O=C(NCC1COc2ccccc2O1)c1ccc(F)c(S(=O)(=O)N2CCOCC2)c1 (centres undefined)	-	-	-	-	-
Cn1c(COc2ccc(F)cc2)nc2ccccc21	-	-	-	-	-
Cc1ccc(S(=O)(=O)Nc2ccc3c(c2)CC(=O)N([C@H](C)CO)C[C@@H](C)[C@@H](CN(C)Cc2ccc(C(=O)Nc4ccccc4N)cc2)O3)cc1	-	.	.	-	.
Clc1nnc(NC2CCCCC2)c(Cl)c1Cl	43.1	-	-	-	-
C[C@H](NC(=O)c1nc[nH]c1C(=O)NCCCCCNC(=O)OC(C)(C)C)C(=O)OCc1ccccc1	-	-	-	-	-
CO[C@@H]1CN(C)C(=O)c2cc(NC(=O)c3ccc(F)cc3)ccc2OC[C@@H](C)NC[C@@H]1C	.	.	.	-	.
O=C(NNC(=O)c1cccs1)c1ccc([N+](=O)[O-])cc1	43.5	-	-	-	-
O=C(NCCN1CCN(c2ccccc2)CC1)c1ccc2c(c1)[nH]c(=S)n1c3ccccc3nc21	43.3	-	-	-	-
CC(=O)N(Cc1ccccc1)Cc1nc2sc(C)c(C)c2c(=O)[nH]1	44	-	-	-	-
O=C(CCS(=O)(=O)c1ccccc1)Nc1ncc([N+](=O)[O-])s1	-	-	-	-22	-
COc1ccc(C)cc1-n1c(=O)c2ccccc2c2ccccc2c1=O	-	-	-	-26.2	-
Cc1cc(-c2cc(C(=O)O)c3ccccc3n2)c(C)s1	43.5	-	-	-	-
CC(C)NC(=O)Nc1ccc2c(c1)CC(=O)N(C)C[C@H](C)[C@H](CN(C)C(=O)OC(C)(C)C)O2	.	.	.	-	.
Cc1ccc(S(=O)(=O)N2C[C@H]3[C@H]4C(=O)N(c5ccccc5)C(=O)[C@H]4C[C@H](OC(=O)Nc4c(C)noc4C)[C@@]3(O)C2)cc1	-	-	-	-2.8	-
SMILES	FGF22 binding	ADAM17 inh	ADAM10 inh	rRNA inh HTS	KLK7 zymogen act
Cc1ccc(C(CC(=O)N2CCCC2)c2ccccc2)c(O)c1 (centres undefined)	-	-	-	-26.4	-
COc1cc(/C=C2\SC(=S)N(CC(=O)O)C2=O)ccc1OS(=O)(=O)c1ccc(C)cc1	.	-	-	-18	-
CCCC(=O)Nc1nnc(CCOC)s1	-	-	-	-	-
CCOC(=O)c1cn(CC#N)c2cc(F)c(F)cc2c1=O	43.0	-	-	-	-
Cc1noc(C)c1NC(=O)N(C)C[C@H]1OCc2ccccc2-c2ccccc2C(=O)N([C@@H](C)CO)C[C@H]1C	.	.	.	-	.
O=C(c1ccccc1)C(Nc1ccccn1)c1ccccc1 (centres undefined)	44	-	-	-	-
